Source: PubChem BioAssay
Active and inactive are the calls of the source. Unless noted, the rule behind the calls is not given here.

Legend:
[1] = compounds binding Alexa647 anti-His antibody – biochemical, small-molecule microarray, 635 nm fluorescence, artefact control for SMM control protein annotation, primary screen (AID 1128); conditions: higher = more signal;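 note: score merges feature fluorescence with signal-to-noise for each printed compound spot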
[2] = system: Human papillomavirus type 1a E7 protein (residues 1-88); assay: HPV1a E7 small-molecule binders, primary screen, biochemical, small-molecule microarray, residues 1-88, 635 nm (AID 1129); conditions: small-molecule microarray binding, fluorescence 635 nm; higher = more signal
[3] = biological target: Focal adhesion kinase 1 (Homo sapiens) (UniProt Q05397); assay: PTK2 protein binding on printed compound slides – biochemical, small-molecule microarray, 635/667 nm fluorescence, BSA, DTT, primary screen (AID 1130); conditions: 635 nm fluorescence, higher = more signal;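 note: composite of spot emission at 667 nm and signal to noise over triplicate slides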
Focal adhesion kinase 1 (Homo sapiens), sequence (Q05397 whole entry, looked up): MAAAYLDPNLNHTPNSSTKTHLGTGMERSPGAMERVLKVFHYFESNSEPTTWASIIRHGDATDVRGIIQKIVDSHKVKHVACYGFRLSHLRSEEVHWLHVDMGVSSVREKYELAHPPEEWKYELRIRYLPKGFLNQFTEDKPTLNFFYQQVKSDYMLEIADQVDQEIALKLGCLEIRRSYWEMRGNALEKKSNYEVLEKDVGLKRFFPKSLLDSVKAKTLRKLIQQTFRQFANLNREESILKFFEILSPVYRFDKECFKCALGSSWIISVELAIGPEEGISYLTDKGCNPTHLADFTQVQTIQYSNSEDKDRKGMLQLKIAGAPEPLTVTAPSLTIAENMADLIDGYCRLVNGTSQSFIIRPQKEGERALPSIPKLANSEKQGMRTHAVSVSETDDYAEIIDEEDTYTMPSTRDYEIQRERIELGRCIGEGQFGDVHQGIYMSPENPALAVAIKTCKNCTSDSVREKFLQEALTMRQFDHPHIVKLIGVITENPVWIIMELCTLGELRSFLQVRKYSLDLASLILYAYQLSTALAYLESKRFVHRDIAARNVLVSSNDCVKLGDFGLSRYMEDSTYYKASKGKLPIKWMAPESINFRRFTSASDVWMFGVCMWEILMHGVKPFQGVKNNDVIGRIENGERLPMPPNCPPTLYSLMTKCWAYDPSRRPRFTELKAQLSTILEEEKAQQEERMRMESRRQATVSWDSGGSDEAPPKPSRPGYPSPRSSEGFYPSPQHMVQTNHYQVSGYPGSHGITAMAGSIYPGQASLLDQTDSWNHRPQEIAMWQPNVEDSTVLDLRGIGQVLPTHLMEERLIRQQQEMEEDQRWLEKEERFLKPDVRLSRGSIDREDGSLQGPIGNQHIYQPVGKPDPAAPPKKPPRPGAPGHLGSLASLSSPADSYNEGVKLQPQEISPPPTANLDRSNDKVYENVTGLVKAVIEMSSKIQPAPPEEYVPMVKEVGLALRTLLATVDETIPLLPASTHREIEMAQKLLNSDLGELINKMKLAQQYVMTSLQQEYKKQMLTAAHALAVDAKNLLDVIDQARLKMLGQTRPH

[4] = system: Fibrinogen (Alexa647-labelled); assay: Alexa647-fibrinogen binding to printed small molecules – biochemical, small-molecule microarray, 635/667 nm fluorescence, artefact control for SMM control-protein annotation, profiling panel (AID 1131); conditions: fibrinogen-A647 binding fluorescence, higher = more signal;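 note: z-score merges 667 nm fluorescence with per-spot signal-to-noise over triplicate slides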
[5] = biological target: Follistatin (Homo sapiens) (UniProt P19883); assay: FST protein binding to printed compounds – biochemical, small-molecule microarray, 635/667 nm fluorescence, primary screen (AID 1132); conditions: 635 nm fluorescence, higher = more signal
Follistatin (Homo sapiens), sequence (P19883 whole entry, looked up): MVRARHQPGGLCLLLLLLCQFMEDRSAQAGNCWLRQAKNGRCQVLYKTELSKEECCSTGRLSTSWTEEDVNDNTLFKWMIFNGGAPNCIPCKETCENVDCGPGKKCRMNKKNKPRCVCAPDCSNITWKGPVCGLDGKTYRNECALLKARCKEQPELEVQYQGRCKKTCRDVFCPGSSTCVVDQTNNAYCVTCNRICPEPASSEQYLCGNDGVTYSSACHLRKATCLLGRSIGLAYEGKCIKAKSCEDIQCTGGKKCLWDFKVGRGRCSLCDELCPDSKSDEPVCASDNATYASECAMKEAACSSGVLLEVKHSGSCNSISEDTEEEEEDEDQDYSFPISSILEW

[6] = biological target: Fibroblast growth factor 2 (Homo sapiens) (UniProt P09038); assay: basic fibroblast growth factor binding to printed compounds – biochemical, small-molecule microarray, 635/667 nm fluorescence, primary screen (AID 1133); conditions: FGF2, fluorescence 635/667, higher = more signal
Fibroblast growth factor 2 (Homo sapiens), sequence (P09038 whole entry, looked up): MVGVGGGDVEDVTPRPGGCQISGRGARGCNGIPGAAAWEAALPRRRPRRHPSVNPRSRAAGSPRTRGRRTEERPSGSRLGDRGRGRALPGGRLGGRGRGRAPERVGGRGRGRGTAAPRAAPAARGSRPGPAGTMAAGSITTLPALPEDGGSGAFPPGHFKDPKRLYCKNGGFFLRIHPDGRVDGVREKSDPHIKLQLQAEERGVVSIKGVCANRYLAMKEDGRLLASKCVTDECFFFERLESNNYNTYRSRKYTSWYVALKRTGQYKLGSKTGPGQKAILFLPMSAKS

[7] = JC-1 mitochondrial potential readout, lung cancer cells – cell-based, A549, JC-1 fluorescence, basal, 24 h, 100 nL, profiling panel (AID 1138); conditions: higher = more signal;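 note: A549 lung adenocarcinoma cells under basal conditions with no added stimulus; test concentration not given here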
[8] = system: Lefty1; assay: Lefty1 protein binding to printed compounds – biochemical, small-molecule microarray, 635/667 nm fluorescence, primary screen (AID 1139); conditions: fluorescence 635/667, higher = more signal
[9] = system: wheat germ agglutinin (Triticum aestivum), Alexa647-labelled; assay: Alexa647-WGA lectin binding to printed small molecules – biochemical, small-molecule microarray, 635/667 nm fluorescence, artefact control for SMM control-protein annotation, profiling panel (AID 1140); conditions: WGA-A647 binding, 635 nm fluorescence, higher = more signal;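 note: score merges 667 nm feature emission with signal to noise over triplicate slides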
[10] = biological target: Luciferin 4-monooxygenase (Photinus pyralis) (UniProt P08659); assay: inhibition of purified Photinus pyralis luciferase – biochemical, luminescence, purified enzyme, 2006 set, primary screen (AID 1141); conditions: purified firefly luciferase, SteadyGlo luminescence, 30 min; higher = more signal, called active from +8 up or from −8 down;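 note: cell-free assay with purified firefly luciferase at 100 ng per well in PBS; test concentration not given here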
Luciferin 4-monooxygenase (Photinus pyralis), sequence (P08659 whole entry, looked up): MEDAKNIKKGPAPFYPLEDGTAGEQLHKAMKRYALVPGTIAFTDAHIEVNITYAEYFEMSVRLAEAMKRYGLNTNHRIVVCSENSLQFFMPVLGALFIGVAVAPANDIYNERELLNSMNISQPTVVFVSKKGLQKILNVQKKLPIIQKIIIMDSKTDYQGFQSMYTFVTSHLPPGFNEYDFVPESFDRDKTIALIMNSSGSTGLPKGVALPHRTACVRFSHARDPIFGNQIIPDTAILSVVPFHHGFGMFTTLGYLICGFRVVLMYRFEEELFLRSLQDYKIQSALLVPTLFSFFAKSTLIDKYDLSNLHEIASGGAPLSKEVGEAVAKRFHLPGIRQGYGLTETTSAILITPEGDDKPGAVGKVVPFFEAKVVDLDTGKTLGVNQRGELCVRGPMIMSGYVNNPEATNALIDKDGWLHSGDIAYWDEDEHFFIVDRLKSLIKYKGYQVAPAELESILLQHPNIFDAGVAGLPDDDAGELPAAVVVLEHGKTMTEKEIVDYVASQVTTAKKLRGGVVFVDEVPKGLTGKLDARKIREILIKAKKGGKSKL

[11] = system: Wnt5a (protein binding on small-molecule microarray); assay: small molecules binding Wnt5a protein – biophysical, small-molecule microarray, 635/667 nm fluorescence, primary screen (AID 1142); conditions: 635 nm fluorescence, higher = more signal;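 note: fluorescence read at 667 nm with signal to noise per printed feature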
[12] = ATP-based viability of Huh7 replicon cells – cell-based, CellTiter-Glo luminescence, basal, 48 h, cytotoxicity control for HCV replication inhibitor project, primary screen (AID 1143); conditions: higher = more signal, called active from +8 up or from −8 down;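 note: Huh7 hepatoma cells carrying a hepatitis C replication reporter with no stimulus; test concentration not given here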
[13] = Pseudomonas biofilm growth suppression – PAO1 strain, BacTiter-Glo luminescence, LB-PBS, primary screen (AID 1144); conditions: P. aeruginosa PAO1 biofilm, 12 h, higher = more signal
[14] = basal CRE-LacZ reporter activity in PC12 – cell-based, unstimulated, primary screen (AID 1145); conditions: no forskolin, luminescence, 4.5 h, higher = more signal, called active from +8 up or from −8 down
[15] = forskolin-driven CRE-LacZ activity in PC12 – cell-based, CRE-LacZ reporter, forskolin-stimulated, primary screen (AID 1146); conditions: luminescence, 4.5 h, higher = more signal, called active from +8 up or from −8 down;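 note: PC12 cells with 6xCRE LacZ reporter stimulated by forskolin 10 µM; beta-galactosidase reporter signal reflecting CREB driven transcription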
[16] = biological target: Streptavidin (Streptomyces avidinii) (UniProt P22629); assay: compounds binding control protein streptavidin – biophysical, small-molecule microarray, 635/667 nm fluorescence, artefact control for SMM compound annotation, primary screen (AID 1147); conditions: higher = more signal;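 note: signal reflects streptavidin binding to arrayed compounds as a control protein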
Streptavidin (Streptomyces avidinii), sequence (P22629 whole entry, looked up): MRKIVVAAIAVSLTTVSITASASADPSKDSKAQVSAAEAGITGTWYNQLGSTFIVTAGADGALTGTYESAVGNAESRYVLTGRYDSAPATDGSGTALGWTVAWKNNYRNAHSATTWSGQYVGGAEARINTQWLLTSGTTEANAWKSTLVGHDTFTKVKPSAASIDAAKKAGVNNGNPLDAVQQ

[17] = probe aInhba binding on compound microarray – biochemical, small-molecule microarray, 635/667 nm fluorescence, primary screen (AID 1148); conditions: higher = more signal;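 note: score merges 667nm spot fluorescence with signal-to-noise for antibody binding to printed compounds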
[18] = biological target: Torsin-1A (Homo sapiens) (UniProt O14656); assay: TOR1A wild-type binding on microarray – cell lysate, small-molecule microarray, lysate, 635/667 nm, primary screen (AID 1149); conditions: COS7 hTOR1A-WT lysate, 635 nm fluorescence, higher = more signal
Torsin-1A (Homo sapiens), sequence (O14656 whole entry, looked up): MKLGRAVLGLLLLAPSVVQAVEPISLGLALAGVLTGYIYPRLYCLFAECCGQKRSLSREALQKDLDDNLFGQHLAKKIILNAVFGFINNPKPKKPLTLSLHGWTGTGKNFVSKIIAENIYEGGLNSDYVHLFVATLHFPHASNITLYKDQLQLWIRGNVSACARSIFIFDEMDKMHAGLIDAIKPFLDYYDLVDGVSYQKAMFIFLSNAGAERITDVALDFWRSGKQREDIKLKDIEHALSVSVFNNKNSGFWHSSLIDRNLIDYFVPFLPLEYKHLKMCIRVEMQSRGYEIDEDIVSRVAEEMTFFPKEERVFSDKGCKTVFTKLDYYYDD

[19] = biological target: Torsin-1A (Homo sapiens) (UniProt O14656); assay: torsin A mutant lysate binding on microarrays – cell lysate, small-molecule microarray, COS7 lysate, 635/667 nm fluorescence, primary screen (AID 1150); conditions: COS7 hTOR1A mutant lysate, 635 nm fluorescence, higher = more signal;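 note: score pools 667 nm emission and signal to noise measuring lysate protein binding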
[20] = system: Sonic hedgehog protein (Shh); assay: Sonic hedgehog microarray binding compounds – biochemical, small-molecule microarray, 635/667 nm fluorescence, primary screen (AID 1151); conditions: 635 nm fluorescence, higher = more signal;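 note: Shh protein binding to compounds spotted on small-molecule microarray slides; score combines spot fluorescence intensity with signal-to-noise across triplicate slides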

| Structure (SMILES) | composite z-score [1] | composite z-score [2] | composite z-score [3] | composite z-score [4] | composite z-score [5] | composite z-score [6] | z-score [7] | composite z-score [8] | composite z-score [9] | z-score [10] | composite z-score [11] | z-score [12] | z-score [13] | z-score [14] | z-score [15] | composite z-score [16] | composite z-score [17] | composite z-score [18] | composite z-score [19] | composite z-score [20] |
| --- | --- | --- | --- | --- | --- | --- | --- | --- | --- | --- | --- | --- | --- | --- | --- | --- | --- | --- | --- | --- |
| COc1ccc(CCNC(=O)[C@@]2(Sc3ccc(C)cc3)CC(=O)N(C3Cc4ccccc4C3)[C@@H]2c2ccc(CO)cc2)cc1 | 1.27 | 1.21 | 1.54 | 0.434 | 1.65 | 2.16 | 0.927 | 1.44 | 0.437 | 0.529 (inactive) | 1.56 | -5.12 (inactive) | -0.926 (inactive) | -0.698 (inactive) | -0.0678 (inactive) | 1.03 | 0.507 | 0.285 | 0.811 | 2.07 |
| C=CCOC(=O)[C@H]1[C@@H]2C(=O)O[C@@H](c3ccccc3)[C@@H](c3ccccc3)N2[C@@H](c2ccc(OCCOC(=O)[C@@H]3C[C@@H]4C(=O)N5CCC[C@H]5C(=O)N4[C@@H]3c3ccc(O)cc3)cc2)[C@]12C(=O)Nc1ccc(I)cc12 | 0.796 | 0.246 | 0.0398 | 0.664 | 1.36 | 1.16 | -1.28 | 0.698 | 0.671 | -0.873 (inactive) | 0.269 | -0.648 (inactive) | -0.42 (inactive) | 0.423 (inactive) | 0.016 (inactive) | 0.107 | 0.177 | 0.655 | 0.504 | 1.72 |
| [N-]=[N+]=Nc1ccccc1[C@@H]1OC(c2ccc(OCCCO)cc2)=N[C@]1(Cc1ccccc1)C(=O)NCC(O)CO (stereo not given in full) | 2.23 | 0.95 | 0.587 | 0.966 | 1.4 | 1.06 | 1.63 | -0.823 | 1.2 | -4.93 (inactive) | 0.951 | -3 (inactive) | 0.255 (inactive) | 0.834 (inactive) | -1.8 (inactive) | 1.34 | 0.572 | 0.436 | 1.47 | -0.231 |
| O[C@@H](Cc1ccccc1)[C@@H](/C=C/C1CC1)N(CC#Cc1ccccc1)Cc1cccc(Cl)c1 | -0.156 | -0.429 | -0.0816 | -0.6 | -1.19 | -1.43 | 0.513 | -0.954 | 0.197 | 0.466 (inactive) | -0.501 | -1.09 (inactive) | -0.94 (inactive) | 2.04 (inactive) | -0.295 (inactive) | -0.679 | -0.302 | -0.662 | -0.976 | -1.03 |
| C=C[C@@H](OC)[C@H](OC(=O)Nc1ccc(SC)cc1)c1ccc(O)c(F)c1 | 3.07 | 1.23 | 0.566 | 0.763 | 1.11 | 0.207 | -1.47 | 0.885 | 0.679 | -1.59 (inactive) | 0.183 | -1.57 (inactive) | -1.04 (inactive) | 0.847 (inactive) | 0.425 (inactive) | -0.376 | 0.0679 | 0.242 | 0.679 | 1.14 |
| CO[C@]12C=C(Br)[C@@H](C[C@@H]1c1cccc(C)c1)[C@@]1(CO1)C2=O | 0.177 | -0.322 | -0.129 | -0.407 | 0.415 | 0.391 | -0.645 | 0.802 | -0.0489 | 1.02 (inactive) | -0.161 | -0.795 (inactive) | -0.863 (inactive) | 0.223 (inactive) | 5.27 (inactive) | -0.433 | -0.154 | -0.436 | -0.407 | 0.841 |
| CC1CC/C=C\[C@H]2OC34C=CCN(c5ccc(Cl)cc5)C(=O)[C@H]3N(CCCCCO)C(=O)[C@]4(C)C2C(=O)O1 (stereo not given in full) | -0.463 | -0.978 | -0.857 | -1.65 | -1.58 | -1.04 | 0.681 | -0.778 | -0.141 | -0.535 (inactive) | -0.793 | 0.504 (inactive) | 0.454 (inactive) | 0.329 (inactive) | -0.75 (inactive) | -1.18 | -0.251 | -2.18 | -1.48 | -0.449 |
| COc1ccc([Si](C)(C)[C@H]2[C@H](CCn3cc([C@H](O)c4ccccc4)nn3)O[C@@]3(C(=O)N(Cc4ccc(N5C(=O)c6cccc7cccc5c67)cc4)c4ccccc43)[C@@H]2C)cc1 | 0.107 | 0.0893 | -0.254 | -0.153 | -0.185 | 0.768 | 2.81 | -0.0986 | 0.0681 | -1.19 (inactive) | -0.21 | -2.02 (inactive) | -1.05 (inactive) | 1.02 (inactive) | -0.715 (inactive) | 0.618 | -0.0791 | -0.734 | -0.35 | 0.232 |
| CC(C)(C)OC(=O)CC[C@]1(C(=O)NCC(O)CO)N=C(c2ccc(OCCCO)cc2)O[C@H]1c1ccccc1 (stereo not given in full) | 0.872 | 0.937 | -0.216 | 0.118 | -0.786 | -0.494 | 0.0908 | -1.71 | 0.94 | -1 (inactive) | 0.167 | -4.48 (inactive) | -1.56 (inactive) | -0.356 (inactive) | -0.729 (inactive) | 0.291 | 0.0391 | 0.709 | 1.6 | -1.56 |
